Test results: PubChem BioAssay (NCATS)
Several values for one entry are separate records, joined by “and”; a condition that tells them apart may be missing. Equal values may be shown once. Unmarked numbers belong to inactive results. Results filed as inconclusive are left out. A call without a number means that no potency is given here. Activity calls are given as the source filed them. Unless noted, the call rests on the fitted dose curve; in most records, active means well fitted curve in the direction sought with a large enough effect; inconclusive means small, poorly fitted or top-dose-only effect, or another doubt; inactive means no such curve, though single readings can be large; an effect the other way counts as inactive or inconclusive.

Experiments:
[1] = biological target: Voltage-gated inwardly rectifying potassium channel KCNH2 (Homo sapiens) (UniProt Q12809); assay: qHTS Assay for Small Molecule Inhibitors of the Human hERG Channel Activity (AID 588834);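 further: lower thallium flux fluorescence means stronger hERG block; nearly all actives have a fitted effect of over 50% in size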; further: potency means the concentration at half of the fitted maximal effect
Chain of Voltage-gated inwardly rectifying potassium channel KCNH2 (Homo sapiens) (Q12809 whole entry, looked up): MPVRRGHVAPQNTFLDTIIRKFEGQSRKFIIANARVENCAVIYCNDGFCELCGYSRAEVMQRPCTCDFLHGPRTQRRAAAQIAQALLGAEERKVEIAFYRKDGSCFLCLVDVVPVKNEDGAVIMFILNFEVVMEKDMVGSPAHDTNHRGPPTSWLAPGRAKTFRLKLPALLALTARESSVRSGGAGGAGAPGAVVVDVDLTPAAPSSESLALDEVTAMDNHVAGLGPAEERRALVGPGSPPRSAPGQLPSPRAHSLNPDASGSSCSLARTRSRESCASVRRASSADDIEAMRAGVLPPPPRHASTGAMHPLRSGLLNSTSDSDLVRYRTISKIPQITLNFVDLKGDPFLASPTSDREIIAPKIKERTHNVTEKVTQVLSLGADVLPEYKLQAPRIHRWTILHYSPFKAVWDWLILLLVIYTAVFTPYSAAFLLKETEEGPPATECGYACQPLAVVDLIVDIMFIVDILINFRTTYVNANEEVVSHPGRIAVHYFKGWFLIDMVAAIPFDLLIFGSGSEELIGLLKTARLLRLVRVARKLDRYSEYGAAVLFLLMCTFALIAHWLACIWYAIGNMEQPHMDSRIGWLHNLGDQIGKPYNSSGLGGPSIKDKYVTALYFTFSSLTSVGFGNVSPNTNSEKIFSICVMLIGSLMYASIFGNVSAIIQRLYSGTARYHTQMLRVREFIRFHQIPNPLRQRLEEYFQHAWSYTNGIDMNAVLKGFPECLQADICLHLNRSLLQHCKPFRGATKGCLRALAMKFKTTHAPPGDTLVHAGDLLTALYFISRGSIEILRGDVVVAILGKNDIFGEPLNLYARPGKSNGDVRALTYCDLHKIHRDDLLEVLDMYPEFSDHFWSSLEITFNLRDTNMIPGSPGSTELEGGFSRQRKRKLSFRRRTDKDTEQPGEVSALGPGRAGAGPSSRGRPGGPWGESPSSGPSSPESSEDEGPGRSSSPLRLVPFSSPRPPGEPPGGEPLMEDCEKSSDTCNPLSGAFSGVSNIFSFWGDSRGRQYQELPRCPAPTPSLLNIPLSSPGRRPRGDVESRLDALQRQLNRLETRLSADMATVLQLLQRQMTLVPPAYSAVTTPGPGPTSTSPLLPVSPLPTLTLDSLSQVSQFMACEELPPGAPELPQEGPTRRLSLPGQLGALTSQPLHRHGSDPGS
Outline: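 Thallium serves as surrogate for K+ influx through BacMam-delivered hERG in U2OS cells. Compounds are added for about 10 minutes after dye loading; stimulation buffer then starts flux, monitored kinetically on FDSS.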

[2] = biological target: Luciferin 4-monooxygenase (Photinus pyralis) (UniProt P08659); assay: Biochemical firefly luciferase enzyme assay for NPC (AID 624030);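 further: purified P. pyralis luciferase at 10 nM with luciferin and ATP substrate; nearly all actives have a fitted effect of over 70% in size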
Chain of Luciferin 4-monooxygenase (Photinus pyralis) (P08659 whole entry, looked up): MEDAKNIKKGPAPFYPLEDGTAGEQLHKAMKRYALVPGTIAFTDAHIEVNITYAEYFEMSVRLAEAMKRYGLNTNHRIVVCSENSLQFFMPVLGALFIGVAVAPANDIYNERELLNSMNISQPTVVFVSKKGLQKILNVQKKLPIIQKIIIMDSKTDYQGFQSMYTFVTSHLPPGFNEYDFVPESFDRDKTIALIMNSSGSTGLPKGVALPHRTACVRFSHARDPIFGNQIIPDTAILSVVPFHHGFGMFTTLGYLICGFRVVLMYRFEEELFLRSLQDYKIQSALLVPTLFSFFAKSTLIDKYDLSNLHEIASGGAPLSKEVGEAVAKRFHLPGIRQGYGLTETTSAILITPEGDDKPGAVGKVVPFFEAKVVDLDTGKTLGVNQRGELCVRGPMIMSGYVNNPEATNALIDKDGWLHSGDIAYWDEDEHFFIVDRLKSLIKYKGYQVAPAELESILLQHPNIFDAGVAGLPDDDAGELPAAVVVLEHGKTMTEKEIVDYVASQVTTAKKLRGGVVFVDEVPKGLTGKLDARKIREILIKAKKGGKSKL
Outline: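 Counter-screen for direct inhibition of the luciferase enzyme by approved-drug library compounds, run at 10 nM enzyme in 50 mM Tris acetate (final). Luminescence was read within 5 min of enzyme-buffer addition and normalized to PTC124 versus DMSO (0%).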

[3] = S16 Schwann cell viability assay (CellTiter-Glo assay) (AID 624031);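 further: cellular ATP luminescence as a viability measure; nearly all actives have a fitted effect of over 70% in size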
Outline: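 This viability control uses native rat S16 Schwann cells grown in DMEM plus 10% FBS. After a 24 h compound treatment at 37 °C, CellTiter-Glo luminescence reports ATP content, scaled against DMSO-treated and cell-free wells.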

[4] = S16 Schwann cell PMP22 intronic element firefly luciferase assay (AID 624032); further: nearly all actives have a fitted effect of over 30% in size; further: potency means the concentration at half of the fitted maximal effect
Outline: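 Rat S16 Schwann cells stably carrying a PMP22 intronic element-driven Fluc reporter were seeded overnight, then exposed to compounds for 24 h at 37 °C. Luminescence was normalized to PTC124 (positive control) and DMSO (0% activity).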

[5] = S16 Schwann cell PMP22 intronic element beta-lactamase assay (AID 624044; calls by dose curve; further: nearly all actives have a fitted effect of over 15% in size); settings: S16 rat Schwann cells, PMP22 element beta-lactamase FRET, 24 h; ratio activity, negative = inhibition: at 38.3 µM (top of the series) unless noted
Outline: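 Beta-lactamase reporter under a PMP22 intronic regulatory element in stable S16 rat Schwann cells; 24 h compound exposure. 460 nm blue signal normalized between DMSO (0%) and potassium clavulanate, with 535 nm FRET tracking viability; curves classed by r2 and response.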

[6] = qHTS assay for small molecule agonists of the antioxidant response element (ARE) signaling pathway (AID 651741; active means well fitted activation curve with a large enough effect in the signal ratio; the % refers to the signal ratio; further: potency means the concentration at half of the fitted maximal effect)
Outline: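 Beta-lactamase reporter expression driven by the antioxidant response element in HepG2 cells was detected by fluorescence with LiveBLAzer B/G FRET substrate (2 h, room temperature) following 16 h compound treatment at 37 C.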

[7] = qHTS assay for small molecule activators of the p53 signaling pathway (AID 651743; active means well fitted activation curve with a large enough effect in the signal ratio, not every such curve was filed as active; the % refers to the signal ratio); settings: HCT-116 p53RE-bla, beta-lactamase FRET ratio, 16 h; activation: active compounds read high
Outline: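 Here HCT-116 cells with an integrated p53-responsive beta-lactamase gene were incubated with compounds (16 hours, 37 C) after a 5-hour plating period; beta-lactamase activity was detected as fluorescence intensity via B/G FRET substrate.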

[8] = qHTS assay for small molecule activators of the nuclear factor-kappa B (NF-kB) signaling pathway (AID 651749; active means well fitted activation curve with a large enough effect in the signal ratio; the % refers to the signal ratio); settings: NF-kB-bla ME-180 cells, beta-lactamase FRET ratio, 16 h; active compounds read high
Outline: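 Beta-lactamase reporter expression, controlled by NF-kB response elements in ME-180 cells, was quantified fluorometrically via FRET disruption; cells at 2,000/well had been incubated with 23 nL test compound for 16 hr.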

[9] = qHTS assay for environmental chemicals that activate the Aryl hydrocarbon Receptor (AhR) signaling pathway (AID 651777); settings: 1A2-DRE human hepatoma cells, luciferase, 24 h; activation: active compounds read high; further: nearly all actives have a fitted effect of over 15% in size
Outline: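 Following a 24 hr incubation with test chemicals at 37 C and 5% CO2, 1A2-DRE human hepatoma cells received One-Glo reagent; after 30 min at room temperature, luciferase output reflected CYP1A2 induction via AhR.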

[10] = biological target: Peroxisome proliferator-activated receptor alpha (Homo sapiens) (UniProt Q07869); assay: qHTS assay for small molecule agonists of the peroxisome proliferator-activated receptor alpha (PPARalpha) signaling pathway (AID 651778); settings: PathHunter PPARalpha complementation, chemiluminescence, 6 h; active compounds read high
Chain of Peroxisome proliferator-activated receptor alpha (Homo sapiens) (Q07869 whole entry, looked up): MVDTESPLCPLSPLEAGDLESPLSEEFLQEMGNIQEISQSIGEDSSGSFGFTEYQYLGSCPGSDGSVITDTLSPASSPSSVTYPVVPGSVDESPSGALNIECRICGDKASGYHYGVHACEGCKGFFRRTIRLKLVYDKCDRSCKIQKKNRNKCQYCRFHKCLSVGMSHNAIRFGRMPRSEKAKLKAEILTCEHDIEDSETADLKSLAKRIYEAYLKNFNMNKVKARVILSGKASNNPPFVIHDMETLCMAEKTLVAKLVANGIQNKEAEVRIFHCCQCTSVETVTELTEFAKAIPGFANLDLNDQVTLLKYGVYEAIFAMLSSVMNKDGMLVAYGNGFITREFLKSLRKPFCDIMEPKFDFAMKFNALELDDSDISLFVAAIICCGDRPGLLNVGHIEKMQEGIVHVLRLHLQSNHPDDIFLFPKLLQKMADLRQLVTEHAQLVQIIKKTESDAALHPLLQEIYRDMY
Outline: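 Cells plated at 2,000/well and held overnight at 37 C, 5% CO2, then compound added by pin tool for 6 hr; after PathHunter detection reagent and 60 min at room temperature, chemiluminescence from enzyme complementation was read.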

[11] = qHTS assay for small molecule disruptors of the mitochondrial membrane potential - 1 hr assay (AID 651754; calls by dose curve; further: nearly all actives have a fitted effect of over 35% in size)
Outline: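 In this qHTS format, a 1 hr compound treatment of HepG2 cells precedes Mito-MPS staining, and membrane potential is judged from aggregate (red) against monomer (green) fluorescence intensity.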

[12] = qHTS assay for small molecule disruptors of the mitochondrial membrane potential - 5 hr assay (AID 651755; calls by dose curve; further: nearly all actives have a fitted effect of over 40% in size)
Outline: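 Seed HepG2 overnight, add compound, incubate 5 hr at 37C and 5% CO2, stain 30 min with Mito-MPS, then measure monomer (490/535 nm) and aggregate (540/590 nm) fluorescence.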

[13] = biological target: Tumor necrosis factor (Homo sapiens) (UniProt P01375); assay: qHTS assay to identify small molecules that stimulate Tumor Necrosis Factor-alpha (TNF-alpha) secretion (AID 651757; active means well fitted curve in the direction sought with a large enough effect in the signal ratio; the % refers to the signal ratio; further: potency means the concentration at half of the fitted maximal effect)
Chain of Tumor necrosis factor (Homo sapiens) (P01375 whole entry, looked up): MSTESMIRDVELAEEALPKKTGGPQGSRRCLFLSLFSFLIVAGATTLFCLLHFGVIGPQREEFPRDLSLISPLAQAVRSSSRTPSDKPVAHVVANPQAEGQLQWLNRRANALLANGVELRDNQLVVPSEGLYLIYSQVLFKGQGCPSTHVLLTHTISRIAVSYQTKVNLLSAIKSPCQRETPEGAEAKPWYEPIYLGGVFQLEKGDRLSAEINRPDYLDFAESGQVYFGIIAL
Outline: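 Using 3000 THP-1 cells per well, compounds and controls were applied for 17 hrs at 37 C. Detection followed with two labeled anti-TNF-alpha antibodies (cryptate donor, XL665 acceptor) for 3 hr at room temperature, measured by TR-FRET.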

[14] = qHTS assay to identify small molecules that stimulate interleukin-8 (IL-8) secretion (AID 651758; active means well fitted activation curve with a large enough effect in the signal ratio; the % refers to the signal ratio)
Outline: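 Quantitative HTS in THP-1 monocytic cells at 2000 cells per well, with 16 hrs compound incubation at 37 C. IL-8 in the medium was then quantified by HTRF immunoassay, read after 1-3 hrs at room temperature.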

[15] = biological target: Nuclear receptor ROR-gamma (Homo sapiens) (UniProt P51449); assay: qHTS assay for small molecule antagonists of the retinoid-related orphan receptor gamma (ROR-gamma) signaling pathway (AID 651802); further: nearly all actives have a fitted effect of over 60% in size; further: potency means the concentration at half of the fitted maximal effect
Chain of Nuclear receptor ROR-gamma (Homo sapiens) (P51449 whole entry, looked up): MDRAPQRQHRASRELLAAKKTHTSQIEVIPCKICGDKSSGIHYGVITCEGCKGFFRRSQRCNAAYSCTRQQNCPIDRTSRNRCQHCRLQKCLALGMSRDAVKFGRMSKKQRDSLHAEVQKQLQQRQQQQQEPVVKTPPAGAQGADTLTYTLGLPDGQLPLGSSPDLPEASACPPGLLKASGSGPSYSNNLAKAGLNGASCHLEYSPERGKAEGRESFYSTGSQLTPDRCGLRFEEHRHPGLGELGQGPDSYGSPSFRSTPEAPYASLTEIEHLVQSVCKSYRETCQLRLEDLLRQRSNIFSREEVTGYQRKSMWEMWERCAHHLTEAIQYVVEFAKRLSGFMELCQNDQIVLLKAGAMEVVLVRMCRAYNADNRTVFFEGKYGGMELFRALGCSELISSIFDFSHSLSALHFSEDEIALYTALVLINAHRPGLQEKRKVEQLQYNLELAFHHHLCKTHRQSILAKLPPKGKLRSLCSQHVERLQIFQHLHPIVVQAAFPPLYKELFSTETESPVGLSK
Outline: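 Doxycycline-induced reporter activity in engineered CHO cells (TET-inducible ROR, RORE-LUC) was measured by luminescence after 16hr compound exposure at 37C.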

Row | SMILES | Potency [1] | Potency [2] | Potency [3] | Potency [4] | ratio activity, negative = inhibition [5] | Potency [6] | activation [7] | activation [8] | activation [9] | max response [10] | Potency [11] | Potency [12] | Potency [13] | Potency [14] | Potency [15]
1 | CCCCCCCCCCCCCCCCCC(=O)OC[C@@H](O)[C@H]1OC[C@H](O)[C@H]1O | inactive | inactive | inactive | inactive | 1.3% | inactive | -1.65% | -0.074% | 0.366% | 12.5% | – | – | – | – | –
2 | CC(CCc1ccc(O)cc1)NCC(O)c1ccc(O)cc1 (centres undefined) | 1780 nM (active) | inactive | inactive | 2030 nM (active) | -5.84% | – | – | – | – | – | – | – | – | – | –
3 | CC(C)CCC[C@@H](C)[C@H]1CC[C@H]2[C@@H]3CC=C4C[C@@H](O)CC[C@]4(C)[C@H]3CC[C@]12C | inactive | inactive | inactive | inactive | 7.26% | 54500 nM (active) | -0.872% | 0.0919% | -1.61% | -0.612% | – | – | – | – | –
4 | Nc1ncnc2c1ncn2[C@H]1CC[C@@H](CO)O1 | inactive | inactive | inactive | inactive | – | inactive | -6.3% and -2.15% | -1.92% | 3.83% and -0.699% | -1.88% and -2.98% | inactive | inactive | inactive | inactive | inactive
5 | C=CC(C)(O)CC/C=C(\C)CCC=C(C)C (centres undefined) | inactive | inactive | inactive | inactive | -13.1% (active) | – | -1.4% | 0.695% | 0.207% | -0.214% | – | – | – | – | –
6 | C[C@H]1O[C@@H](O[C@H]2[C@@H](O)C[C@H](O[C@H]3[C@@H](O)C[C@H](O[C@H]4CC[C@@]5(C)[C@H](CC[C@@H]6[C@@H]5C[C@@H](O)[C@]5(C)[C@@H](C7=CC(=O)OC7)CC[C@]65O)C4)O[C@@H]3C)O[C@@H]2C)C[C@H](O)[C@@H]1O | inactive | inactive | inactive | inactive | – | – | – | -3.56% and -2.4% | 2.26% and 1.31% | 3.82% and -3.75% | – | – | 376 nM (active) | – | 9440 nM (active)
7 | CN(CCO)CC(O)Cn1cnc2c1c(=O)n(C)c(=O)n2C (centres undefined) (tested in a mixture with another compound) | inactive | inactive | inactive | inactive | 1.27% | inactive | – | 1.88% | -0.921% | -0.0909% | – | – | – | – | –
8 | OCCOCCOCCO | inactive | inactive | inactive | inactive | – | inactive | 1.43% and -1.5% | -1.02% and -0.204% | – | 0.91% and -3.36% | – | – | – | – | –
